These results are taken from the supplement of paper PMC11417369.

In all, about 25,000 sequences were measured (“ln(normalized median fluorescence intensity)”: median about 6.7, highest 2% from about 10 on). Shown is part of a subset that was picked to be rich in the highest values.

The test has as its system PfHDP1 homeodomain (GST-tagged). Kind of test: gcPBM binding intensity (ln(normalized median fluorescence intensity)); higher = stronger DNA binding. A digest of the protocol: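 An Agilent 4 × 180k array of primer-extended double-stranded 36-bp intergenic genomic probes, with negative controls, was incubated for 1 h with GST-tagged P. falciparum DNA-binding domains expressed in E. coli. Alexa488 anti-GST antibody detected bound protein, scanned at 488 nm. Binding intensity is the highest Masliner-normalised natural-log median intensity across replicate spots of either probe orientation.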
As to “TATAAAAATAATATTACACACATGTAAAATGGGGGT [CACACA_site9071]”, the “gcPBM binding intensity (ln)” value is 7.03.
Then “AGTAGTCTGGAGAAGAGTACACAGTATCTGGTAACA [XGTACX_site2032]”, with 6.02; and “CATTTGCCCAGGCACACACACATAAAAAGAAAAATA [CACACA_site356]”, with 6.34.
In the case of “AAACAAGTAATTGTTATTATTATTATATTATTATTA [CACACA_negctrl_site402]” it was 6.12; in that of “TATATGAAATATTATGCACACAATATATAATATGAT [CACACA_site936]”, 10.2; in that of “CTTTTATTGCTCTATATGCACACCTTAATTCTTCAT [CACACA_site2195]”, 10.5.
In the case of ATATATATATTTAAGGTGCGATTTTGTTATATTTAA it was 7.89; in that of GAAAAATATATTCTGGTGCATGAATAAAATCATAAA, 9.33; in that of “AAAAAAAAAAAAGGCACACAAACATATGTAGACATA [CACACA_site2284]”, 6.61.
“AACTTTTTTATATGCACACATAAACAAGGATATATA [CACACA_site2874]”: the “gcPBM binding intensity (ln)” value turned out to be 10.3.
Then “TCTAATTATCACATTGCACACACATTTCCTTTTACA [CACACA_site9140]”, with 9.66; and “ATGTGCAAATATTAAAGTACTAAATTTTATTATTTT [XGTACX_site7306]”, with 11.3.
In the case of “AATTTAATATAATGCACACATAAAAAAAAAAAAAAA [CACACA_site123]” it was 10.5; in that of “CATTTGCACACGCACACACACATAAAAAGAAAAATA [CACACA_site6297]”, 10.8.
As to “ACTGAAAAAAGAAATACACACATTCTGGATCATATA [CACACA_site3860]”, the “gcPBM binding intensity (ln)” value was 6.47.
With “TTAATTATCCATTTTGCACACATTTTAAAACATGAA [CACACA_site189]”, the “gcPBM binding intensity (ln)” value was found to be 10.7.
In the case of “AAATATATCATACAAAGTACTTGGAATTAATATATA [XGTACX_site8907]” it was 6.3.
As for “AATAATATTTATTTTTGTACATATGTGCATTATAAA [XGTACX_site3682]”, the “gcPBM binding intensity (ln)” value worked out at 11.2.
In the case of “AAAATAATCTTATGCACACCAAAAATTTATATAATC [CACACA_site1235]” it was 10.6; in that of “AAAAAAGATAATTATGCACACACACCCACCCACCCA [CACACA_site8825]”, 9.38; in that of “TTATTAAATAAAATCATGCACACAATATATATTTTA [CACACA_site2496]”, 8.65.
Then “TATTTATATGTATATACATGCACATATATATGAAAC [TGCATGCA_site1005]”, with 8.8; and “TTTCTTTTTAAATATATACACACCGTGGGTACATAT [CACACA_site9102]”, with 6.81.
Regarding “ATGTATGTGTATATATGTACATAATATATATCTTTT [XGTACX_site8666]”, the “gcPBM binding intensity (ln)” value was 6.6.
In the case of “TTTTTTATTGTGATACGTATATTATTTTATGATTAA [GTGCAC_negctrl_site202]” it was 6.82; in that of “AATTATATATAAAGAAGTACTATTTCAAGGAGTTTT [XGTACX_site3837]”, 6.34.
In the case of “AAATATTTTTTAATGTGTACATAGAACATATATATA [XGTACX_site3136]” it was 6.59; in that of “TTAACATCAAAATATGCACACAAACAATTAGCGGTA [CACACA_site8801]”, 9.76; in that of “TATTTTTTCCTTTGTTTTTTAAACTATCTTAACTAA [XGTACX_negctrl_site519]”, 6.37.
Then “TATTCAACATAATATGCACACAAAAATTATGGAACG [CACACA_site8660]”, with 9.99; and “GGAATATATATACATACACACATATATATATATATA [CACACA_site1666]”, with 9.32; and “TTTTTTTAATAGTGTGCACACAATATACAGAAAAAA [CACACA_site8399]”, with 11.
Consider “ATTTTGTGCGCACACACATGCAAAAAGAAATATGAT [TGCATGCA_site261]”, for which the “gcPBM binding intensity (ln)” value worked out at 10.5.
As for “AATTTAATATAATGCACACATAAAAAAAAAATCAAA [CACACA_site1]”, the “gcPBM binding intensity (ln)” value stood at 9.95.
In the case of “TATATATATATATATGTGCACTGGACATATTTTTAT [GTGCAC_site9721]” it was 9.84; in that of “TGTGCACATAATTAGTGTACATTTTTTATTTAGACA [XGTACX_site317]”, 10.1.
In the case of “ATATTATACGCATATGTGCGCATACATTTTTTTGCA [GTGCAC_site9540]” it was 7.53.
In the case of “AACACTTTAATTTATGCACACATATGGAACAACAGC [CACACA_site8241]” it was 10.2; in that of “AACTGTACAATTTTTGTGCACAATAATTATTAATAT [GTGCAC_site9462]”, 11.
In the case of “CATTTGCACCCGCACACACACATAAAAAGAAAAATA [CACACA_site4350]”, the “gcPBM binding intensity (ln)” value turned out to be 10.7.
In the case of “ATATAATATTTATATGCACACTTTTCTATATATAAG [CACACA_site6100]”, the “gcPBM binding intensity (ln)” value was 8.84.
Regarding “AAAAAATAATAAATCACACATATTATATATATATAT [CACACA_site5838]”, the “gcPBM binding intensity (ln)” value stood at 8.94.
Then “TTGTTTTCACCAAATACACACAAGCATACACCCCAT [CACACA_site2717]”, with 7.34.
In the case of “TATGTCAATTTTCATACATGCGCATAATCTTTATTT [TGCATGCA_site807]” it was 7.53.
Then “TTTTATTTAACTCATAATTTTTTAAAAAACAATTAT [XGTACX_negctrl_site19]”, with 6.37.
For “ATATAATATATGTATACACACATATTATATAATATT [CACACA_site3699]”, the “gcPBM binding intensity (ln)” value worked out at 6.46.
Then “CATATACTTCTGTGCACACGAATATTTTTCTTCTTC [CACACA_site1407]”, with 11.2.
Then “TTTGAACTCTTAAGTGGTACAAATTTGTATTTTCTC [XGTACX_site2322]”, with 6.52; and “TAGTATTATTATTATGCACACAAAAATATTTATACA [CACACA_site9219]”, with 10.4; and “CATTATGTTGTAAATGCACACATACATATACACAGT [CACACA_site8990]”, with 9.81.
Then “TATACCAGTTTTAAAAGTACTTGTGCATAAAAAATA [XGTACX_site4794]”, with 11; and “AGACTATCATTTTTTTAACACACAAAAAAAATAAAA [CACACA_site9173]”, with 6.35; and “TATAAATATAAATACACACACACATCAATACAGATA [CACACA_site5850]”, with 6.87.
Regarding “ATAAAAATATTATAAGCACACATATATATATATATA [CACACA_site8781]”, the “gcPBM binding intensity (ln)” value came out at 9.54.
Then “TTTATGACTTGAAAAAGTACACATATATTTATGCAA [XGTACX_site5451]”, with 6.31; and “ATAAAAATCAAAAAAAATACATAATAGTAATAATAA [GTGCAC_negctrl_site481]”, with 6.42.
In the case of “TCTTCTTTTTTTTTTTTGTATTATTATAAATATTAT [CACACA_negctrl_site1668]” it was 6.53.
Then “AAAAATAAAGGGTGTGCACACAAAAATATATATATA [CACACA_site1727]”, with 10.7; and “TTTATTTTATCATTTGCACACGCACCCAGACATAAA [CACACA_site4347]”, with 10.6; and “CAGAATAATTTTATCGGTACACACTGTATGCATAAT [XGTACX_site736]”, with 6.88.
Take “GATAATGAATGATGCACACTAAAAATATTCTACAAC [CACACA_site3622]”: the “gcPBM binding intensity (ln)” value is 8.94.
Then TTTTTTGTTAAGTTGGTGCAAACAATAGTTATTGAC, with 10.7; and “TATTTTATATTTTATGCACACTTATAAGAAATATGT [CACACA_site5647]”, with 9.42.
In the case of “TTAATATGAAATAAATGTACATAATACATAATAAAA [XGTACX_site6194]” it was 6.44; in that of TTACACATGTATTTGGTGCATGTTGTTAACAAAATA, 9.83; in that of “CATTATAAAAAATAAAAAAGAAATAATTGTATATGC [CACACA_negctrl_site478]”, 6.62.
Then “AAAAGATAATTATGCACACACACACCCAGACACAAC [CACACA_site5428]”, with 10.4; and “AATTTTTTTTTTTTGTTGCACTTTTAGAGTTTTAAT [GTGCAC_site9519]”, with 7.37.
“ATAATATTCGAGTGTGCACACAAACATACATATATA [CACACA_site3396]”: the “gcPBM binding intensity (ln)” value was 11.1.
As for “CGCACTAAAAAACACACACACACACCCATATATATA [CACACA_site4152]”, the “gcPBM binding intensity (ln)” value was found to be 7.19.
Then TTTTTTTTCTATGTGGTGCACATTATTTTTTTTTTT, with 9.27; and “ATGCTTTTATGCACACGTACAAAAATATTATATAAT [XGTACX_site5589]”, with 10.9; and “ATTATCCATGCATTTACACACACACCCAAAAAAATT [CACACA_site4101]”, with 7.67.
In the case of “CAAAAAAATGTGAAGGCATGCAAATATGTAAAATAA [TGCATGCA_site921]” it was 7.26; in that of “TATATATAATATTATACACACATATATGCATAATAT [CACACA_site54]”, 7.56; in that of “TCTTTCCTTATTAAAACACACAAATACATTATTTAA [CACACA_site2147]”, 6.7.
In the case of “ATGCAAATAATATAAAGTACACAACATCGCCCAAAG [XGTACX_site1825]” it was 7; in that of “ATATATATATAGTGCACACATATAAAATATATATAA [CACACA_site2745]”, 10.8; in that of “AAATTACTAATGTGCACACATACTAACGTTTAAATA [CACACA_site3572]”, 11.3.
In the case of “ATATTATGTGATTGTGCACACTGGAGATTTTTTTTA [CACACA_site1453]”, the “gcPBM binding intensity (ln)” value came out at 11.2.
In the case of “ACTGAAAAAAGAAATACACACATTCTGGATCAGATA [CACACA_site7760]” it was 6.39; in that of “CTTATATTAATTATTACACACATATTTATAAATGCA [CACACA_site6501]”, 6.66.
In the case of TTTCAAATGGAATGTGTGCACATAAATGTAAATAAA it was 10.8.
In the case of “GTATAATTATGTGCACGTACATATTTTATTATATAT [XGTACX_site8586]” it was 10.9; in that of “TGTATAAATATATGCACACATATATATATTTATATA [CACACA_site3473]”, 10.
Turning to “TTATTAGAAAAATGCACACCAAAAAAAAAAAAAAAA [CACACA_site2522]”, the “gcPBM binding intensity (ln)” value is 8.93.
As for “TATATATATATAAGATGTACCCTTTGAAATAATAAT [XGTACX_site7215]”, the “gcPBM binding intensity (ln)” value stood at 8.66.
On to “TTCTTTTTTTTTAAAACAAACAAACAAACAAACAAA [CACACA_negctrl_site832]”, for which the “gcPBM binding intensity (ln)” value was found to be 6.6.
Then “TTTCAATGTGACACGTGTCCGTAAAATTACATAATT [XGTACX_site7073]”, with 6.61; and “AAATGTGAAAAAGAGTGTACCCGACTTGAAATTAAG [XGTACX_site8621]”, with 6.92.
